Reference: PubChem BioAssay
Unmarked numbers belong to inactive results.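 How the source made its calls: active means viability increase at or above a cutoff of the median across tested compounds plus 3 SD (cut at about 8.5% in these data, passing the limit was not always enough); inconclusive means some gains above the cutoff, reason not given; inactive means the rest.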

Assay: viability gain of MRP-1-high H69AR cells under doxorubicin, pilot screen, MRP-1 activator project, CellTiter-Glo, duplicate (AID 807);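 further: compound pretreatment 18-22 h then 72 h combined with doxorubicin; 0% = doxorubicin alone and 100% = vehicle without doxorubicin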
Settings: H69AR viability with doxorubicin, CellTiter-Glo luminescence; at 10 µM; stronger effect = higher value

SMILES	viability increase
COc1ccccc1N=Cc1c(O)n(C)c(=O)n(C)c1=O	0.23%
COc1ccc(N2C(=O)CC(N3CC=C(c4ccccc4)CC3)C2=O)cc1 (stereo unspecified)	1.66%
Cc1ccc2occ(CN3CC4CC(C3)c3cccc(=O)n3C4)c(=O)c2c1 (stereo unspecified)	-2.72%
Cc1cc(OCC(=O)OC(C)(C)C)c2c3c(c(=O)oc2c1)CCC3	-2.71%
O=C(c1ccccc1)c1cn(CC(=O)N2CCCC2)c2ccccc12	-1.14%
CC12CN3CC(C)(CN(C1)P3(=O)Oc1ccccc1)C2=O (stereo unspecified)	-0.06%
COc1ccc(C2C(C(=O)N3CCC4(CC3)OCCO4)c3cc(OC)c(OC)cc3C(=O)N2C)cc1 (stereo unspecified)	-2.58%
c1ccc2sc(C3CCCNC3)nc2c1 (stereo unspecified)	-1.16%
CCOC(=O)C1CCN(/C=C2/C(=O)NC(=O)N(c3ccc(OCC)cc3)C2=O)CC1	1.62%
c1cncc(C2CCCCN2Cc2ccc3c(c2)OCO3)c1 (stereo unspecified)	-0.84%
COc1cc2c(cc1OC)-c1c(OC)c(OC)cc3c1C(C2)N(C)CC3 (stereo unspecified)	-3.02%
O=C(O)c1cc2ccccc2oc1=O	-0.27%
O=c1c2ccccc2nc(-c2ccco2)n1-c1ccccn1	-0.82%
Cc1cccnc1-n1c(-c2ccco2)nc2ccccc2c1=O	-0.56%
Nc1ccc(S(=O)(=O)N2CC3CC(C2)c2cccc(=O)n2C3)cc1 (stereo unspecified)	0.35%
O=C(CN1CC(c2ccccc2)CC1=O)Nc1cccc(F)c1 (stereo unspecified)	-4.37%
